3T3 cytotox: Cytotoxic Profiling in NIH 3T3 Cell Line of Diverse Libraries Using Quantitative High-Throughput Screening | 4.3% of 94,000 active | NIH 3T3 viability, CellTiter-Glo ATP luminescence, 48-72 h | Potency, µM (top dose mostly 96.7 µM), for inactives: top-dose activity change, negative = cytotoxicity, actives largely listed as inhibitors; note: nearly all actives have a fitted effect of over 55% in size
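Mouse fibroblast NIH 3T3 cells, 400 per well, received compound via pintool and were incubated for 48 or 72 hr prior to CellTiter-Glo ATP luminescence measurement.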
HEK293 tox: Cytotoxic Profiling in HEK 293 Cell Line of Diverse Libraries Using Quantitative High-Throughput Screening. HEK 293 viability, ATP luminescence (CellTiter-Glo), 48-72 h. Potency, µM (titrated, usually from 115 µM), for the others: at the top dose activity change, negative = cytotoxicity, hits mostly inhibitors. 6.6% of 94,000 active; note: nearly all actives have a fitted effect of over 60% in size
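Luminescence from cellular ATP, measured with CellTiter-Glo, indicates HEK 293 viability. Cells plated at 250 cells/well are treated with compound for 48 or 72 hr at 37 degree Celsius before reagent addition.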
FLuc inh: Firefly luciferase inhibition profiling of diverse chemical library using quantitative high-throughput screening. purified P. pyralis luciferase, luminescence, biochemical. 2.5% of 76,000 active. Potency, µM (top dose mostly 115 µM), hits mostly inhibitors. AID 1347043, 2019; note: nearly all actives have a fitted effect of over 65% in size
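Purified 10nM P. pyralis luciferase with 10uM D-luciferin and 10uM ATP in 50mM Tris acetate pH 7.5, 10mM Mg acetate, 0.01% Tween-20, 0.05% BSA. qHTS titration; luminescence read by CCD imager.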
NPR1 antag: Natriuretic polypeptide receptor (hNpr1) antagonism - Primary qHTS; HEK293 hNpr1 GloSensor cGMP, ANP-stimulated luminescence; Potency, µM (doses to about 46.3 µM), for the others: at the highest dose activity change, negative = inhibition, most hits filed as inhibitors; 1.6% of 76,000 active; AID 1347048, 2019; calls by dose curve; note: nearly all actives have a fitted effect of over 60% in size
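Compound pre-incubated 30 min at room temperature on GloSensor-loaded HEK293 cells stably carrying hNpr1 and the pGS-40F cGMP biosensor. Stimulation uses hNppA at 0.1 nM final; luminescence is taken at baseline and 20 min post-agonist.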
Active calls of the source: *; i = inactive; ? = inconclusive; · = not tested or not shown; [ ] = dose if it differs, or a comment. A selection: hits, their analogues and other compounds. The true share with any hit is near 11%. Unless noted, calls come from the whole dose curve; as a rule, active = well fitted curve in the direction sought with a large enough effect; inconclusive = small, poorly fitted or top-dose-only effect, or another doubt; inactive = no such curve, though single readings can be large; an effect the other way counts as inactive or inconclusive. % is set by controls: 0 for no effect and ±100 for the full control effect; potency is the fitted concentration of half-maximal effect.

SMILES	3T3 cytotox	HEK293 tox	FLuc inh	NPR1 antag
COc1ccc(CN2C(=O)COC[C@H]2C(=O)Nc2ccc(OC)c(OC)c2)cc1OC	-1%	-1%	i	-2%
Cc1ccc(-c2ccccc2CN2CCN(C(=O)Nc3ccccc3)CC2)cc1Cl	?	32µM*	·	·
CN(C)C(=O)c1ccc(-c2ncc3c(n2)OCCN(CC2CC2)C3=O)cc1	?	i	?	-2%[70.6 µM]
Cc1ccc(C2Cn3cnc(C(=O)N4CCC(C(=O)NCc5cc(F)ccc5F)CC4)c3CO2)cc1 (centres undefined)	-4%	-4%	40µM*	2%
O=C(COc1ccccc1)Nc1ccc2c(c1)CN(Cc1ccccc1F)C(=O)CO2	?	?	i	?
O=C(Cn1c(=O)oc2ccccc21)N1CCCC(Cc2noc(-c3ccccc3)n2)C1 (centres undefined)	-22%	?	40µM*	7%
COCC1CN(C2CCC2)CC12CCN(C(=O)NCc1ccc(F)cc1)CC2 (centres undefined)	?	?	i	-23%
COc1ccc2[nH]c(C[C@@H]3C[C@@H](C(C)C)[C@H](CN(C)C)C=C3C)nc2n1	89µM*	?	i	-13%[70.6 µM]
O=C(NC1C[C@H]2CC[C@@H](C1)N2C(=O)c1ccco1)c1ccncc1 (some centres undefined)	-9%	0%	i	1%
COc1ccccc1-c1cccc(CN2CCCC(C(=O)NCc3ccc(F)cc3)C2)c1 (centres undefined)	32µM*	32µM*	·	·
Cc1cccc(-c2noc([C@@H]3Cc4nc[nH]c4CN3C(=O)NC3CCCCC3)n2)c1	71µM*	?	40µM*	-5%[70.6 µM]
O=C(NCCc1ccc(Cl)cc1)C1CCCN(c2nccc(Nc3ccccc3F)n2)C1 (centres undefined)	25µM*	22µM*	·	·
CCC(CC)C(=O)N1CC(c2nnc(-c3ccc(C)cc3)o2)C2(CCOCC2)C1 (centres undefined)	-15%	-26%	i	1%
COc1ccccc1CN1CCCn2nc(C)c(-c3cnccc3C)c21	45µM*	40µM*	i	?
Cc1noc2c(-c3cccc(CO)c3)cc(-c3cccs3)nc12	45µM*	100µM*	i	2%[70.6 µM]
O=C(Nc1ccccc1)N1CCCC(C(=O)N2CCC(N3CCOC3=O)CC2)C1 (centres undefined)	-19%	3%	·	·
CNC(=O)Nc1ccc(C)n(CC(=O)N2CCN(c3ccccc3F)CC2)c1=O	i	8%	i	2%
COc1ccc(-c2ccc3ncc(Nc4cccc(C(F)(F)F)c4)n3n2)cn1	?	45µM*	i	-30%[70.6 µM]
COc1ccccc1CN1CC(c2noc(-c3cc(C)cc(C)c3)n2)CC1=O (centres undefined)	?	45µM*	i	4%
O=C(NC1CCNCC1)c1cc(C2CC2)nc2onc(C3CCNC3)c12 (centres undefined)	-15%	-8%	·	·
O=C(NCc1ccc(F)cc1)c1cc(-c2ccsc2)c2nncn2n1	-17%	?	·	·
COc1ccc(NC(=O)O[C@@H]2CO[C@H]3[C@@H]2OC[C@@H]3Nc2nccc(-c3cccc(F)c3)n2)cc1	?	-28%	i	-2%
Cc1ccncc1C(=O)N1CC(N(C)Cc2cccnc2)C1	5%	1%	35µM*	-2%
COc1cccc(NC(=O)[C@@H]2C[C@@H](c3ccc(F)cc3)N(CCOc3ccccc3)C2)c1	?	40µM*	i	?
O=C(NCCc1ccncc1)c1cccc2c1CCN2C(=O)Nc1ccc(F)cc1	?	?	0.25µM*	3.5µM*
SMILES	3T3 cytotox	HEK293 tox	FLuc inh	NPR1 antag
Cc1cnc(C(=O)NCCc2ncc(C)n2C2CCC2)cn1	-24%	-9%	i	3%
CC(C)CNC(=O)c1csc(-c2cccc(OC(C)C)c2)n1	?	40µM*	i	-5%
Cc1ccccc1CN1Cc2nc(Nc3ccccc3)ccc2OCC1=O	?	71µM*	i	-21%[70.6 µM]
Cc1ccc([S+](=O)([O-])N2CCC(C(=O)N3CCC(c4nc5ncccc5[nH]4)CC3)C2)cc1 (centres undefined)	1%	-6%	·	·
CC(=O)NC1(C)CCN(Cc2ccc(-c3ccccc3Oc3ccccc3)cc2)C1 (centres undefined)	40µM*	56µM*	i	-4%[70.6 µM]
O=C(N1CCC(Cc2nc(-c3ccc(F)cc3)no2)CC1)C1(c2ccccc2)CC1	?	?	i	?
O=C(C[C@@H]1CCNC[C@@H]1Cc1cc(-c2ccc(F)cc2)on1)N1CCC(Cc2ccccc2)CC1	20µM*	32µM*	i	1%
O=C1COc2ccc(-c3ccccc3)nc2CN1Cc1ccc(F)cc1	?	?	i	-18%[70.6 µM]
CN(C)c1ncc2c(n1)C(C)(C(=O)NCc1cccc(Cl)c1)CCC2 (centres undefined)	?	100µM*	i	-22%[70.6 µM]
Cc1noc(-c2cccc(OC3CN(C(=O)NC4CCCC4)C3)c2)n1	?	79µM*	i	-8%
O=C1CCN(C(=O)c2ccco2)CCCC(c2nc(-c3ccccc3)no2)CCN1 (centres undefined)	-5%	-28%	28µM*	-5%
O=C(C1CCCN1c1nccc(Nc2ccccc2F)n1)N1CCC(Cc2ccccc2)CC1 (centres undefined)	40µM*	28µM*	·	·
COc1ccc2nc3n(c2c1)[C@@H](CNCc1cnc2ccccc2c1)COC3	-25%[138 µM]	-27%[172 µM]	i	-15%[70.6 µM]
O=C1N[C@@H]2CCN(S(=O)(=O)Cc3ccccc3)[C@@H]2C(=O)N1c1ccc(F)cc1	-12%[138 µM]	-6%[172 µM]	i	-10%[70.6 µM]
COC(=O)c1ccc2nc(C[C@@H]3C[C@@H](C(C)C)[C@H](CNC(=O)COCC(=O)O)C=C3C)[nH]c2c1	-27%	-18%	i	2%
N#Cc1cccc(-c2c(C(=O)NCc3cccs3)nc3sccn23)c1	-26%	-17%	·	·
COc1ccccc1CN[C@H]1CC(C)(C)[C@@H]2C[C@@](C)(O)CC[C@]12CCC(=O)NCCc1c[nH]c2ccccc12	28µM*	28µM*	i	-14%
O=C(C1CC1)N1CCN(CCCn2nc3n(c2=O)CCCC3)CC1	-7%[138 µM]	5%[172 µM]	·	·
COC(=O)c1ccccc1S(=O)(=O)N1CCC(c2cc(-c3cccc(C)c3)n[nH]2)CC1	40µM*	45µM*	i	1%
CC(=O)NC1(C)CCN(Cc2ccc(-c3ccc(N4CCOCC4)cc3)cc2)C1 (centres undefined)	?	?	?	-14%[70.6 µM]
Cc1nc(-c2cccc(Cl)c2)n(CC(=O)Nc2ccccc2F)c(=O)c1CCO	?	45µM*	i	-15%
COCCS(=O)(=O)c1ncc(CN2CC[C@@H]3CCCC[C@H]3C2)n1Cc1ccccc1	?	45µM*	i	-4%
CC1CCCCN1CCCNC(=O)c1cc2c(s1)CN(C1CCCC1)C2 (centres undefined)	?	79µM*	?	-4%
COCCCNC(=O)N1CCC(C)(c2noc(C3CCOCC3)n2)CC1	-7%	i	·	·
CN(CCc1ccccc1)CCN1CC2(CCN(c3ncccc3C#N)CC2)OC1=O	?	40µM*	i	-3%
